# Compound activity: PubChem BioAssay, several laboratories
# CYP2C19 inh: blocks human cytochrome P450 2C19. P33261. inhibition, % at 5 µM. 21% of 96,000 active. CYP2C19 Supersomes, luciferin-H EGE luminescence, 30 min;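 active = CYP2C19 inhibition above a set limit at 5 µM in the primary screen, cut at about 50% in these data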;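 also: plate controls were negative control wells for no effect and 2.5 mM tranylcypromine positive control for full effect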
# Target sequence (P33261 whole entry, looked up): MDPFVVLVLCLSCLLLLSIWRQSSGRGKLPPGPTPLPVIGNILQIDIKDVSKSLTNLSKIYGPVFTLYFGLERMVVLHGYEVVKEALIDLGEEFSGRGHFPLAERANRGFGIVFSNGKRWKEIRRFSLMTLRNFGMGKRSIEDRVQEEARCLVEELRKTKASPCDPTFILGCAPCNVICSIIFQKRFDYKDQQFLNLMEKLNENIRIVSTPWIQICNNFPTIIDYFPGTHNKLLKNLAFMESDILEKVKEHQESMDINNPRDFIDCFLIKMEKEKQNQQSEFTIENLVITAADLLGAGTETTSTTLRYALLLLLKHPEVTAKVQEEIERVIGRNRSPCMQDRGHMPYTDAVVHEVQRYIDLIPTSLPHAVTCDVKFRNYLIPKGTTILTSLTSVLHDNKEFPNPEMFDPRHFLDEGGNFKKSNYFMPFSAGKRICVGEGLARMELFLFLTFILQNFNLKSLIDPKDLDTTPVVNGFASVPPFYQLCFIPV
# cytoskel mod: alters cytoskeleton assembly in HUVEC cells. HUVEC TNFa F-actin phalloidin imaging, high content. inhibition, % at 2 µM. 0.18% of 91,000 active. AID 836;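 active = inhibition above the batch mean plus 3 SD and confirmed as a hit by visual image inspection, cut at about 30% in these data, passing the limit was not always enough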
# CYP2C9 act: increases human cytochrome P450 2C9 activity. P11712. recombinant CYP2C9, luciferin-H conversion, luminescence; active compounds read high; factor 1 = untreated enzyme, 0 = blocked. activation factor at 5 µM. 1.4% of 96,000 active;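 active = activation factor of 2 or more for CYP2C9 at a 5 µM dose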;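 also: 0 = sulfaphenazole-blocked wells and 1 = vehicle-only wells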
# CYP2C19 act: increases human CYP2C19 enzyme activity | recombinant CYP2C19, luciferin-H EGE luminescence; active compounds read high; 0 = fully inhibited enzyme, 1 = untreated enzyme | 96,000 tested, under 10 active | AID 1025 | activation factor at 5 µM | P33261;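 active = activation factor of at least 2 at 5 µM in the primary screen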;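 also: 0 = wells with 2.5 mM tranylcypromine and 1 = vehicle-only wells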
# E-sel TNF inh: blocks E-selectin expression induced by TNF alpha; HUVEC TNFa-induced E-selectin immunofluorescence, high content; inhibition, % at 2 µM; 0.71% of 120,000 active;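 active = inhibition above the batch mean plus 3 SD, and confirmed as a hit on visual image review, cut at about 43% in these data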;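 also: 0% = TNF-stimulated DMSO wells and 100% = unstimulated control wells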
# CYP2C9 inhib: inhibitors of human CYP2C9; P11712; AID 777; inhibition, % at 5 µM; CYP2C9 Supersomes, luciferin-H conversion, luminescence; 20% of 96,000 active;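 active = blocking of liver enzyme CYP2C9 beyond about 50% at 5 µM, limit read from the data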
# An asterisk follows results filed as active; . = not tested or not shown. Shown are actives, neighbours in structure and some others; about 22% of the full set was active somewhere.
SMILES,CYP2C19 inh,cytoskel mod,CYP2C9 act,CYP2C19 act,E-sel TNF inh,CYP2C9 inhib
C=CCOC(=O)C1=C(C)NC(=O)NC1c1ccc(Cl)cc1 (stereo not given),100*,-15,0.3,0,.,66*
Cc1nn(Cc2ccccc2Cl)c(C)c1NC(=O)c1noc2c1CCCCC2,-2,-9,0.5,1,.,54*
Cc1cccc(-c2nsc(SCC(=O)NCc3ccco3)n2)c1,21,-30,0.3,0.8,3,68*
O=C(c1cc(-c2cccs2)on1)N1CCN(c2ccc(F)cc2)CC1,12,15,0.8,0.9,-5,22
O=C(O)Cn1cc(C(=O)c2cccs2)c2ccccc21,1,9,0.8,1,23,16
Cc1cccc2cc(C3CC(c4ccco4)=NN3S(=O)(=O)c3ccccc3)c(Cl)nc12 (stereo not given),.,.,.,.,34,.
COc1ccccc1CN1C[C@@H]2C[C@@H](c3[nH]c4ccc(C)cc4c3C)N3CCC[C@@]23C1=O,.,.,.,.,-8,.
Cc1cc(NC(=O)Cc2cccs2)nn1CC(=O)NCc1ccco1,1,-46,1.1,1,9,-11
COC(=O)c1cc(S(=O)(=O)n2nc(C)c(Br)c2C)c(Cl)cc1Cl,73*,5,0.7,0.3,6,27
O=C(Nc1nc2ccccc2s1)c1cnccn1,65*,-12,0.7,0.3,-8,29
C=CCc1c(OC)ccc2ccc(=O)oc12,57*,-4,2.2*,0.4,-6,-124
Cc1cc2c(c(=O)n1C)C(Cc1ccccc1)C(C#N)=C(N)O2 (stereo not given),83*,-13,0.7,0.2,-13,34
CC(Sc1ccccc1)C(=O)N(CCC#N)Cc1cccnc1 (stereo not given),.,.,.,.,3,.
CCS(=O)(=O)Nc1ccc(Cc2ccc(NS(=O)(=O)CC)cc2)cc1,70*,-1,0.1,0.3,-88,87*
CCN(CC(=O)Nc1ccc2c(c1)OCCO2)S(=O)(=O)c1cccs1,62*,-26,0.2,0.4,-10,85*
Cc1ccc(N(CC(=O)NC2CCCCCC2)S(=O)(=O)c2c(C)nn(C)c2C)cc1,42,-5,0.7,0.6,9,35
COc1ccc(NC(=O)CN(C)S(=O)(=O)c2ccc3c(c2)CCC(=O)N3)c(OC)c1,55*,-4,1.7,0.5,.,-70
CC12CC(NC(=O)N1CCc1ccccc1)c1ccccc1O2 (stereo not given),79*,0,0.7,0.2,.,29
CC1CCN(S(=O)(=O)c2ccc(Cl)cc2Br)CC1,68*,-2,1.7,0.3,-16,-71
CCOc1ncccc1C(=O)OCC(=O)Nc1cc(S(=O)(=O)N2CCOCC2)ccc1Cl,.,.,.,.,2,.
Cn1nccc1C(=O)Nc1ccc(OC(=O)c2ccnn2C)cc1,4,0,1,1,-11,-2
Cc1ccc2c(c1)cc(CN(Cc1ccc3c(c1)OCO3)S(=O)(=O)c1ccccc1)c1nnnn12,80*,-12,0.3,0.2,9,69*
c1ccc2c(c1)ncn2Cc1nnc2sc(-c3ccc4c(c3)OCO4)nn12,8,-13,0.2,0.9,-13,81*
CCOC(=O)c1ccc(NC(=O)COC)cc1,23,9,0.8,0.8,-3,16
Cc1ccc(C(=O)COC(=O)C2CC(=O)N(c3nc(-c4ccccc4)cs3)C2)cc1C (stereo not given),13,10,0.1,0.9,-17,90*
SMILES,CYP2C19 inh,cytoskel mod,CYP2C9 act,CYP2C19 act,E-sel TNF inh,CYP2C9 inhib
CC(=O)c1cccc(NC(=O)C2CC(c3ccc(F)cc3)=NO2)c1 (stereo not given),68*,-15,0.7,0.3,15,28
CN(C)CC(C)(C)NS(=O)(=O)c1ccc(Cl)cc1,56*,.,1,0.4,.,-5
CCn1nnnc1SCC(=O)Nc1cc(OC)cc(OC)c1,3,.,1,1,-34,4
COc1ccc(-c2nnc(SCC(=O)Nc3nc4ccccc4s3)n2C)cc1,12,-10,0.7,0.9,.,32
C1=C(CCNCC2CCCCC2)CCCC1,88*,-12,1,0.1,-32,-1
Cc1noc2ncnc(Oc3ccc(F)cc3)c12,5,8,1.1,1,-18,-7
CCOC(=O)c1c(NC(=O)CSc2nnnn2C)sc(C)c1-c1ccc(C)cc1,16,.,0.2,0.8,-41,76*
COc1ccc2cc(CN(CC3COCCO3)S(=O)(=O)c3ccc(Cl)cc3)c(=O)[nH]c2c1 (stereo not given),22,26,0.4,0.8,-22,60*
CCOC(=O)c1c(N)sn(-c2ccccc2C)c1=S,28,6,0.4,0.7,13,62*
CNc1oc(C)nc1S(=O)(=O)c1ccc(C)cc1,-13,3,1.2,1.1,10,-24
O=C(NCc1ccco1)c1ccc2ccccc2n1,.,.,.,.,4,.
CC(=O)NCCOC(=O)Nc1cccnc1,-9,10,1,1.1,0,1
COc1cccc(OCCCOc2ccccc2C(C)C)c1,-3,15,0.9,1,-12,6
COc1ccccc1-c1nnc(SCC(=O)c2ccc(C3CCCCC3)cc2)n1Cc1ccco1,80*,-10,0.1,0.2,22,86*
COc1cc2c(cc1OC)C(C(=O)N1CCCCC1)C(c1ccccc1F)N(C)C2=O (stereo not given),-6,.,1.1,1.1,4,-7
COc1ccccc1N(CC(=O)NCc1ccccc1)S(C)(=O)=O,18,-8,0.9,0.8,3,15
COC(=O)c1c(NC(=O)CN2CCC(C(N)=O)CC2)c2c(C)cccc2n1C,6,46,0.9,0.9,-8,7
CCOC(=O)c1cnc2c(c(C)nn2C)c1Oc1ccc(Cl)cc1,31,1,0.6,0.7,-22,40
O=C(Nc1ccccc1Sc1ccccc1)c1ccccc1,86*,-17,0.2,0.1,-27,77*
COc1nsnc1N1CCOCC1,.,.,.,.,-11,.
CSc1nsc(SCc2ccc(F)cc2)n1,79*,25,0.9,0.2,-6,9
CCCN(N=Nc1cccc([N+](=O)[O-])c1)c1cccc([N+](=O)[O-])c1,11,.,0.3,0.9,3,74*
CCn1c(SCc2ccccc2)nnc1C1CCN(S(=O)(=O)c2ccc(OC)cc2)CC1,20,42,2*,0.8,6,-105
CC(=O)Nc1ccc(NC2=Nc3ccccc3N3C2=Nc2c(c(C)nn2-c2ccccc2)C3c2ccccc2)cc1 (stereo not given),19,-2,0.6,0.8,-5,42
Cc1cc(NC(=O)CCC(=O)N(Cc2ccco2)C(C(=O)NC2CCCC2)c2ccccc2C)no1 (stereo not given),.,0,.,.,18,.
CCOC(=O)/C(C(N)=NC(C)C)=C(\O)c1ccccc1,.,11,.,.,-11,.
COCc1cc(C)nc(NC2CCCCC2)c1C#N,-4,-10,1,1,21,4
Cc1oc(C(=O)O)cc1COc1ccc2c3c(c(=O)oc2c1C)CCCC3,-4,.,1.1,1,.,-14
CCOC(=O)c1ccc(S(=O)(=O)N2CCN(C(=O)CSc3nc4ccccc4o3)CC2)cc1,.,.,.,.,4,.
O=C(CSc1n[nH]c(-c2cccs2)n1)N1CCN(S(=O)(=O)c2ccc3ccccc3c2)CC1,23,7,1,0.8,-21,2
